Bioassay records: PubChem, National Center for Advancing Translational Sciences (NCATS)
In the library only some 2.9% were active in any assay of this set; here they are far more common.
Rango complex inh: inhibitors of Rango-importin beta complex formation. Q14974. AID 540263. Potency, µM (highest dose often 92.2 µM). Rango CFP/YFP FRET sensor + importin beta, 45 min. 0.031% of 340,000 active; also: nearly all actives have a fitted effect of over 15% in size
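FRET biosensor Rango (snurportin 1 IBB between N-terminal EYFP and C-terminal Cerulean), 50 nM in PBS/1 mM DTT/0.02% Tween-20/0.1% BSA, preincubated 5 min RT with compound; 0.125 microM importin beta added, 45 min RT, CFP/YFP FRET ratio read.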
DRD3 antagonist: blocks the human D3 dopamine receptor. AID 652054. 2.5% of 360,000 active. max response, negative = inhibition, %. D3R cells, DiscoveRx beta-arrestin luminescence, antagonist mode; hits give low values; in the data active = max response below about -50%; inconclusive = no clear call, values can overlap the other calls
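Cells expressing the human receptor were seeded at 1500 cells/well, incubated overnight at 37 degrees C in 5% CO2, then exposed to library compounds with dopamine controls for 90 minutes at 37 degrees C before luminescent detection.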
D3 ag: agonists of human D3 dopamine receptor; D3R DiscoveRx beta-arrestin cells, luminescence, 90 min; max activation, %; 0.58% of 410,000 active; AID 652048; in the data active = max activation above about 30%
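Agonist-mode cell screen: cells plated at 1500/well and incubated overnight at 37 °C, then exposed to library compounds for 90 min at 37 °C. Detection reagent was added for 30–60 min at room temperature, and luminescence was read.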
Rango dissoc inh: inhibition of RanGTP-driven Rango-importin beta dissociation. Potency, µM (titrated, usually from 46.1 µM). 0.071% of 340,000 active. Biochemical FRET Rango-importin beta, RanGTP-induced dissociation. O95149+P62826; also: nearly all actives have a fitted effect of over 45% in size
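Rango (0.1 uM)–importin beta (0.25 uM) complex; RanGTP-RCC1 trigger; 45 min RT; CFP/YFP FRET read.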
Mm-Cpn inhibitor: inhibitors of Methanococcus maripaludis chaperonin TRiC (MmCpn) | purified Mm-Cpn ATPase, ADP Transcreener TR-FRET | Potency, µM (titrated, usually from 76.9 µM), actives largely listed as inhibitors | 0.031% of 330,000 active; active = well fitted inhibition curve with a large enough effect; inconclusive = small, poorly fitted or top-dose-only effect; also: nearly all actives have a fitted effect of over 80% in size
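ATPase turnover read by TR-FRET ADP competition (Eu cryptate antibody/ADP-d2, 665/590 nm): 10uM ATP final, 25nM Mm-CPN final, 30 min 37degC after 10-min compound preincubation, pH 7.4 Tris/KCl/MgCl2/DTT buffer.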
PTAP TSG101 blk: blocks PTAP/TSG101 interaction to inhibit HIV-1 budding | Potency, µM (top dose mostly 115 µM), usual class: inhibitors | Fluorescence polarization, FITC-PTAP peptide / Tsg101 binding | Q99816 | 340,000 tested, under 10 active; active = well fitted inhibition curve with a large enough effect in the main read-out, with a control signal flat, not every such curve was filed as active; inconclusive = small, poorly fitted or top-dose-only effect, or effect the other way, or a change in a side signal; inactive = no such curve, though single readings can be large or run the other way
Target sequence (Q99816 whole entry, looked up): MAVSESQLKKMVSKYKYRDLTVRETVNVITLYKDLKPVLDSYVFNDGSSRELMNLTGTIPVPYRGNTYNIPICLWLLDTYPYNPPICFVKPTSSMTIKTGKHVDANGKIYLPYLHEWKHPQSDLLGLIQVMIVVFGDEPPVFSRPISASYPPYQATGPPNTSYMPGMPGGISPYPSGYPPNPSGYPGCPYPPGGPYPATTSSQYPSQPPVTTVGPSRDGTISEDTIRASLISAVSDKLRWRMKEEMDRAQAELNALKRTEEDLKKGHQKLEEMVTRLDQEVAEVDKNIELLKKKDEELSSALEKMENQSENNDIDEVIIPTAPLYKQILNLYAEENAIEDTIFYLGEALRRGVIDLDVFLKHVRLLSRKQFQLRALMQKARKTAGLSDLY
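Fluorescence anisotropy tracks displacement of a FITC-tagged PTAP peptide (50 nM) from the Tsg101 binding domain (10 uM), following a 20 min room-temperature incubation at pH 7.5.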
Of the large screens only hits and unclear results are named; the others gave an inactive call. Unless noted, calls follow the shape of the full dose curve.

CCOC(=O)c1cc2c(C)n(-c3ccc(N(C)C)cc3)c(C)c2cc(C(=O)OCC)c1=O	D3 ag 57
O=S(=O)(c1ccc(OC(F)(F)F)cc1)N1CCC(c2nnnn2-c2ccc(F)cc2)CC1	none (no result: Rango complex inh, DRD3 antagonist, Rango dissoc inh, Mm-Cpn inhibitor, PTAP TSG101 blk)
CN1C(=O)c2[nH]nc(-c3ccc(F)cc3)c2C1c1cccc(O)c1 (stereo not given)	none (no result: Rango complex inh, DRD3 antagonist, Rango dissoc inh, Mm-Cpn inhibitor, PTAP TSG101 blk)
COc1cccc(NC(=O)COC(=O)c2c3c(nc4ccccc24)CCC(C)C3)c1 (stereo not given)	D3 ag 53
CC(=O)C[C@H]1c2ccccc2S(=O)(=O)N1C1CCCC1	DRD3 antagonist -167.8 (no result: Mm-Cpn inhibitor)
Cc1ccc(C(=O)Nc2ccc(-c3cn4cccnc4n3)cc2)cc1C	none (no result: Rango complex inh, DRD3 antagonist, Rango dissoc inh, Mm-Cpn inhibitor, PTAP TSG101 blk)
COc1ncnc2c1ncn2CCCN1CCN(c2ncccn2)CC1	none (no result: Rango complex inh, Rango dissoc inh, Mm-Cpn inhibitor, PTAP TSG101 blk)
Cc1ccc(Nc2nc(Cl)c(C=O)s2)cc1Cl	Rango complex inh inconclusive, Rango dissoc inh inconclusive
COC(=O)c1cc(COc2ccc3ccc(=O)oc3c2)c(C)o1	DRD3 antagonist -67.7
Oc1c(C(c2ccccn2)N2CCCCC2)cc(Cl)c2cccnc12 (stereo not given)	DRD3 antagonist -76
CCN1CCN(/C=N/c2nc3c(s2)CCCC3)CC1	DRD3 antagonist -75.3
COCc1nnc(NC(=O)c2ccc(S(=O)(=O)N(C)Cc3ccccc3)cc2)o1	none
COc1ccnc(CSC(N)=Nc2cccc(C(F)(F)F)c2)c1	Rango complex inh inconclusive, DRD3 antagonist -51, Rango dissoc inh inconclusive
O=C(Nc1cccc(C(F)(F)F)c1)Oc1ccc(Cl)c2cccnc12	DRD3 antagonist -61.7
Cc1ccc(S(=O)(=O)NC2=C(N3CCN(Cc4ccccc4)CC3)C(=O)c3ccccc3C2=O)cc1	DRD3 antagonist -60.4
COc1ccc(C(NC(=O)C2CCN(CCCOc3ccccc3)CC2)c2ccccn2)cc1 (stereo not given)	DRD3 antagonist -110 (no result: Rango complex inh, Rango dissoc inh, Mm-Cpn inhibitor, PTAP TSG101 blk)
COc1ccc(C2C=CC(=O)CC2)c(OC)c1 (stereo not given)	none (no result: Rango complex inh, Rango dissoc inh, Mm-Cpn inhibitor, PTAP TSG101 blk)
CCCCOc1ccc(S(=O)(=O)Nc2ccc(-c3ccc(N4CCC(C)CC4)nn3)cc2)cc1	none (no result: Rango complex inh, DRD3 antagonist, Rango dissoc inh, Mm-Cpn inhibitor, PTAP TSG101 blk)
CCOC(=O)c1c(C)oc2ccc(OCc3cc(C(=O)OC)oc3C)cc12	D3 ag 32.9
COc1ccc(CNC(=O)c2ccc(N3CCCC3)c(NC(=O)NCc3ccc(C)cc3)c2)cc1	none (no result: Rango complex inh, DRD3 antagonist, Rango dissoc inh, Mm-Cpn inhibitor, PTAP TSG101 blk)
CCCCc1nn2c(=O)cc(COC(=O)c3ccc(NC(=O)c4ccccc4Cl)cc3)nc2s1	none (no result: Rango complex inh, DRD3 antagonist, Rango dissoc inh, Mm-Cpn inhibitor, PTAP TSG101 blk)
C/C(=C\c1ccccc1)CN1CCN(c2ccccc2F)CC1	DRD3 antagonist -82 (no result: Mm-Cpn inhibitor)
CC(C)(C)c1cc(CN2CCOCC2)c(C(=O)O)o1	DRD3 antagonist -81
Cc1nnc(NC(=O)c2ccc(S(=O)(=O)N(C)Cc3ccccc3)cc2)o1	DRD3 antagonist -72
CC(CCc1ccccc1)NCC#N (stereo not given)	D3 ag 32
Cc1ccc2oc(=O)n(CCCOc3ccc(Cl)cc3)c2c1	none (no result: Rango complex inh, DRD3 antagonist, Rango dissoc inh, Mm-Cpn inhibitor, PTAP TSG101 blk)
COc1cc(CCC(C)NCc2ccccc2)ccc1O (stereo not given)	D3 ag 32
O=C(COC(=O)c1c2c(nc3ccccc13)/C(=C\c1cccs1)CCC2)Nc1ccccc1	Rango complex inh inconclusive, D3 ag 38, Rango dissoc inh inconclusive
COc1ccccc1-c1nc(SCC(=O)c2ccc(Cl)cc2)n[nH]1	none (no result: Rango complex inh, DRD3 antagonist, Rango dissoc inh, Mm-Cpn inhibitor, PTAP TSG101 blk)
Cc1cc(-c2onc(C)c2C(=O)N/N=C/c2ccccc2)no1	none
COc1ccc(-c2nnc(SCC(=O)N3CCC(Cc4ccccc4)CC3)o2)cc1OC	D3 ag 37.5
